# Compound activity: PubChem BioAssay, National Center for Advancing Translational Sciences (NCATS)
# Pf Dd2 inh: inhibitors of Plasmodium falciparum Dd2 growth. AID 1347417. P. falciparum Dd2 growth, SYBR Green, 72 h. actives 4.3% (n = 120,000). Potency, µM (titrated, usually from 28.9 µM), for the others: top-dose activity, negative = inhibition, most hits filed as inhibitors; active = well fitted inhibition curve with a large enough effect;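 note: plate controls were DMSO vehicle for no effect and reference drug for full effect; nearly all actives have a fitted effect of over 65% in size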
#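 Readout: SYBR Green fluorescence, 485 nm excitation, 535 nm emission, after ~16 h lysis at 37C. Before that, Dd2-infected red cells (2.5% hematocrit) grew 72 h with compound, 29 uM top final concentration.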
# Starred values were filed as active, the others as inactive; i = inactive; [ ] = dose if it differs, or a comment. Shown is part of a subset that was picked to be rich in hits. Potency is the fitted concentration of half-maximal effect.
SMILES,Pf Dd2 inh
CC(=O)Nc1cccc(-c2cc(-c3ccncc3)c3cncn3c2)c1,i
CN1C[C@H](O)C[C@H]1c1nc(-c2ccc(OC(F)(F)F)cc2)no1,i
N#Cc1cccc(C(=O)N2CCC3(CC2)CN(C2CCC2)CC3CO)c1 (stereo not given),-10%
COC(=O)c1ccc(OCC2c3cc(OC)c(OC)cc3CCN2C(=O)c2ccc(F)cc2)cc1 (stereo not given),11µM*
CN1c2cc(C(=O)Nc3cccc(OC(F)(F)F)c3)ccc2C(=O)N2CCCC21 (stereo not given),-14%
COC1CN(c2ccc(C)cc2)C12CCN(C(=O)c1ccncc1)CC2 (stereo not given),-25%
Cc1c(C(=O)Nc2cccc(C(F)(F)F)c2)oc2ccc(S(=O)(=O)N(C)C3CCCCC3)cc12,11µM*
COc1ccc(NC(=O)Cn2c(C)cc3nc4n(c(=O)c32)CCC4)cc1OC,i
Cc1cc(C)n(CC(=O)N2CCc3nn(C)c(=O)n3CC2)n1,53%
O=C(NCCc1ccccc1)c1cnc2c(c1)N(C(=O)Cc1cccc(C(F)(F)F)c1)CCC2,i
Cc1ccc(CN2CCc3oc(C)c(C(=O)NCCN4CCCCC4)c3C2)cc1,1.4µM*
Cc1cn2nc(C(=O)NCCCc3ccccc3)cc2c(=O)[nH]1,7.9µM*
CN1CCC(Oc2nccnc2N2CCc3ccccc32)C1 (stereo not given),2.8µM*
Cc1nn(-c2ccc(F)cc2)c(Oc2ccc(F)cc2F)c1CCC(=O)N(C)C(C)C,-11%
Cc1ccccc1OCC(=O)NC1CCN(c2cc(-c3ccccc3)[nH]n2)CC1,i
c1ccc2[nH]c(CCCn3ccnc3-c3cc4n(n3)CCCNC4)nc2c1,9%
Cc1cnc(C2CC2)n1C1CCCN(C(=O)CC(C)C)C1 (stereo not given),-7%
Cc1oc2ncnc(N3CCCCC3)c2c1C(=O)Nc1cccc(F)c1,i
COc1ccc(OC)c(NC(=O)c2ccc3c(c2)C(O)CCCCCN3C)c1 (stereo not given),i
COC(=O)c1ccccc1S(=O)(=O)N1CCC(c2cc(-c3cccc(C)c3)n[nH]2)CC1,i
COC[C@H]1C[C@@H](NC(=O)c2ccc(C(F)(F)F)cc2)[C@H](O)[C@@H]1O,-5%[44.1 µM]
CC(=O)Nc1ccc(CN2CCCC(N3CCN(c4ccccc4)CC3)C2)cc1 (stereo not given),-23%
COc1cc(OC)cc(C(=O)N2CCC3(CC2)N=C(c2ccccc2)NO3)c1,15%
Cc1ncsc1CCC(=O)N1CCC2(CCNCC2)CC1,-6%
CCCNC(=O)N1CCOc2ccc(CN3CCc4ccccc4C3)cc2C1,-15%
SMILES,Pf Dd2 inh
CN(Cc1cccc2ccccc12)C1CCCc2ccccc21 (stereo not given),11µM*
Cc1c(C(=O)OC2CCCCCC2)[nH]c2c1C(=O)CC(c1ccccc1Cl)C2 (stereo not given),10µM*
CC(C)N(Cc1ccccc1)C(=O)CN1C(=O)CSc2ccc(S(=O)(=O)N3CCCC3)cc21,7.9µM*
CC(=O)N1CCN(c2nc3c(s2)CC(C(=O)NCc2ccccc2C)CC3)CC1 (stereo not given),i
CCOC(=O)c1cnc2c(ccc3ccccc32)c1Nc1ccc(OC)c(OC)c1,3.5µM*
CN(C)C[C@@H]1CN(C2CCOCC2)C[C@H]1NC(=O)c1ccc(F)c(Cl)c1,-19%
CC(=O)Nc1cccc(-c2ccnc(-c3nnc(C)n3CCc3ccccc3)c2)c1,7.9µM*
Cc1ccc(C)c(NC(=O)c2cnn(-c3ccc(F)cc3F)c2C2CCNCC2)c1,39%
CC1=C[C@@H](CNC(=O)c2ccccc2)[C@H](C(C)C)C[C@H]1CC(=O)N1CCN(C)CC1,i
CC(C)(C)C1CCc2c(sc(NC(=O)c3cc(-c4ccc(F)cc4)on3)c2C#N)C1 (stereo not given),33%
CC(C)(C)CC(=O)N1C[C@@H]2C[C@H]1C(=O)N(CC1CC1)c1ccccc1O2,-15%[44.1 µM]
CCN1C(=O)CCC2(C(=O)Nc3ccc(C)cc3)CCCC=C12 (stereo not given),-17%
COc1cccc(CN2C(=O)OC3(CCN(Cc4ccccc4OC)CC3)C2(C)c2cccnc2)c1 (stereo not given),1.1µM*
COc1ccccc1NC(=O)c1cc2c(n1C)CCN(Cc1ccc(F)cc1)C2,-10%
O=C(NC1CCCN(C(=O)C2CC2)C1)c1cccc(Cn2cccn2)c1 (stereo not given),2%
COc1ccc(C[C@H](NC(=O)[C@@]2(O)C[C@@H](O)[C@H](O)[C@@H](NC(=O)CC(C)(C)C)C2)C(N)=O)cc1,9%
CSc1cccc(NC(=O)COc2cccc(-c3nnc4n3CCCC4)c2)c1,11µM*
Cc1noc(C)c1CCC(=O)N1CCC(C2CCN(S(C)(=O)=O)CC2)C1 (stereo not given),23%
CCN1Cc2ccccc2NC(=O)C12CCNC2 (stereo not given),-19%
O=C(C1CCOCC1)N1CC2CC(C1)[C@H]1CCCC(=O)N1C2 (stereo not given in full),11%
CCn1ccc(C(=O)N2CCc3nnc([C@@H]4C[C@@H](O)CN4C)n3CC2)n1,3%
Cn1cnc(S(=O)(=O)N2CCC(N3CC(OCC4CC4)C34CCOCC4)CC2)c1 (stereo not given),1%
O=C(Cc1ccc(Cl)cc1)N1CCC(n2cc(-c3nc(-c4ccccc4)no3)nn2)C1 (stereo not given),-16%
Cc1ccc(NC(=O)c2nc(S(=O)(=O)Cc3ccc(F)cc3)ncc2Cl)cc1C,43%[5.79 µM]
O=c1c2c(n(Cc3ccccc3)n1-c1ccccc1)CN(Cc1ccc3[nH]ccc3c1)CC2,3.2µM*
SMILES,Pf Dd2 inh
CS(=O)(=O)c1ccc(O[C@H]2COCCN(Cc3ccc(-c4ccccc4)cc3)C2)cc1,i
O=C(c1ccc(Cl)cc1)N1CC2(CCN(C3COC3)CC2)Cc2ccccc21,10%
Cc1ccc(C)c(CN2C(=O)c3ccccc3S(=O)(=O)c3ccc(C(=O)NCCCN4CCCC(C)C4)cc32)c1 (stereo not given),4µM*
N#Cc1ccc(CN2CCC3(Cc4ccccc4CNC3=O)C2)cc1 (stereo not given),5%
COc1ccc(C(=O)N[C@@H]2CCC[C@@H]2C(=O)NCc2cccc(C)c2)cn1,-12%
Cc1ccc(NC(=O)c2sc3nc(-c4ccc(F)cc4)ccc3c2N)cc1F,0%
COc1ccc(OC)c(NC(=O)c2c(NCc3cccs3)sc3c2CCCCC3)c1,8.9µM*
COc1ccc(C(CNC(=O)c2ccc(C)cc2)N2CCOCC2)cc1 (stereo not given),17%
COc1ccccc1CNC(=O)[C@H]1CCC[C@H]1NC(=O)c1ccncc1,14%
N#Cc1ccc(CN2CC3(C2)NC(=O)c2ccccc2O3)cc1,i
COCc1noc(CCNC(=O)C2CCN(C(=O)C3CC3)CC2)n1,6%
CC1CCCN(Cc2nc3c(c(=O)n(C)c(=O)n3C)n2Cc2ccc(Cl)cc2)C1 (stereo not given),22%
COc1ccc(S(=O)(=O)N(CC(=O)N2CCc3ccccc3C2)c2ccc(C)cc2)cc1,-21%
COCCOC1CCN(C(=O)c2n[nH]c3ccccc23)CC1,15%
C[C@@H]1CNC[C@H]1c1nc(-c2ccncc2)no1,i[5.79 µM]
CCOc1cc(=O)n2c(c1C(=O)Nc1ccccc1)CCCC2,27%
CN(Cc1ccccc1)C(=O)C(=O)Nc1ccc2nc3n(c(=O)c2c1)CCCCC3,i
O=C(Nc1ccc(Cl)cc1Cl)c1ccc2cc[nH]c2n1,-7%
COc1ccc(CNC(=O)N2CCC(c3noc(-c4ccccc4)n3)C2)cc1 (stereo not given),7%[5.79 µM]
O=C(/C=C/c1cn(CC(O)CN2CCCCCC2)c2ccccc12)c1ccc(Br)cc1 (stereo not given),10µM*
